An excerpt weighted towards active compounds, which were near 3.4% of everything screened.
FBW7 act: FBW7 E3 ligase activators, primary screen, biochemical, AlphaScreen, human; F-box/WD repeat-containing protein 7 (Homo sapiens), Q969H0; AlphaScreen FBW7–phospho-cyclin E peptide binding, activator screen; normalized activity (activation), % at 26.1 µM; hit rate 0.13% among 650,000; in the data active = normalized activity above about 1.9%;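 also: purified mutant Fbw7 with reduced substrate affinity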
MITF inh: MITF inhibitors, primary screen, biochemical, AlphaScreen, human; Microphthalmia-associated transcription factor (Homo sapiens), O75030; AID 1259374, 2018; hit rate 0.91% among 650,000; inhibition, % at 2.6 µM; AlphaScreen MITF homodimerization, bead proximity signal; in the data active = inhibition above about 50%
Target sequence (O75030 whole entry, looked up): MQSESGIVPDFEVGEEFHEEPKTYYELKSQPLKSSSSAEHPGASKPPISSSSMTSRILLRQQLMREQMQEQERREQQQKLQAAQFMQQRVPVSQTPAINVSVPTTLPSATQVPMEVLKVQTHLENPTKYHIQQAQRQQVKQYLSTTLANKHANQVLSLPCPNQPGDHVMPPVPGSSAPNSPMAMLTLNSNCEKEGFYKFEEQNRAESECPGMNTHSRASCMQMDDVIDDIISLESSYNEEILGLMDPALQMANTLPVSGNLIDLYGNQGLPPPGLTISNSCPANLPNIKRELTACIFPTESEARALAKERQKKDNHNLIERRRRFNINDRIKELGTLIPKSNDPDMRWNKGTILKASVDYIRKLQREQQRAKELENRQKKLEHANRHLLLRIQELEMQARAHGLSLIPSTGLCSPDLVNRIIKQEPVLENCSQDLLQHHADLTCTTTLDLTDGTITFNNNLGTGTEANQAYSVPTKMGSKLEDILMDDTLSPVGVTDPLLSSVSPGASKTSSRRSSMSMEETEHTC
GPR151 activ: activators of human GPR151, primary screen, cell-based, PathHunter beta-arrestin, luminescence | activation, % at 11.2 µM | G-protein coupled receptor 151 (Homo sapiens), Q8TDV0 | hit rate 1% among 650,000 | PathHunter beta-arrestin GPR151 cells; in the data active = activation above about 4.9%
TEAD-YAP block: TEAD-YAP interaction inhibition, primary screen, TEAD-YAP interaction inhibitor project, luminescence, HEK-TIYL cells | hit rate 1.4% among 640,000 | TEAD-Gal4/YAP UAS-luciferase luminescence | inhibition, % at 9.12 µM; in the data active = inhibition above about 32%
MITF confirm: MITF inhibitors, retest of hits, confirmation, biochemical, AlphaScreen, triplicate; shares compounds with MITF inh; AlphaScreen MITF homodimerization, biotin/His-MITF beads; inhibition, % at 2.6 µM; hit rate 16% among 4,700;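 active = inhibition above a cutoff derived from the DMSO control wells, cut at about 28% in these data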;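 also: inhibitors lower the bead chemiluminescence by keeping MITF from dimerizing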
AlphaScreen DR: AlphaScreen optical interference compounds, dose response, counter-screen, biochemical, HTS. AlphaScreen optical interference counterscreen, cell-free. AID 1259373, 2018. IC50, µM. hit rate 6% among 480. shares compounds with MITF inh; call rule not given here
AS interf ctr: AlphaScreen optical interference compounds, counter-screen for MITF inhibitor project, biochemical, triplicate; shares compounds with MITF inh; LysRS AlphaScreen counterscreen, signal interference; inhibition, % at 2.6 µM; hit rate 7.6% among 4,700; AID 1259376, 2018;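 active = inhibition above a cutoff derived from the DMSO control wells, cut at about 30% in these data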
Numbers stand for hits; – = inactive; · = no result given.

SMILES | FBW7 act | MITF inh | GPR151 activ | TEAD-YAP block | MITF confirm | AS interf ctr | others
Cc1cc(OCC(=O)N2CCN(C)CC2)ccc1Br | – | – | – | – | · | ·
Cc1nn(CC(=O)N2CCC3(CC2)OCCO3)c(=O)c2cc3sccc3n12 | – | 65.5 | – | – | – | –
COc1ccc(CN2CCN(C(=O)Cc3ccccc3)CC2)cc1Br | – | 53 | – | – | – | –
CCN1CCN(Cc2cc(OC)c(OC)c(OC)c2)CC1 | – | 52.2 | – | – | – | –
CCN1Cc2ccccc2-n2cccc2C1C(=O)O (stereo unspecified) | – | – | – | – | · | ·
CCOc1ccc(-n2c(/C=C/c3ccc(OC)cc3)nc3ccccc3c2=O)cc1 | – | – | – | – | · | ·
COc1ccc(CN2CCN(Cc3ccccc3C)CC2)cc1Br | – | 83 | – | – | – | –
CCOC(=O)C1=C(C)NC(C)=C2C(=O)Oc3ccccc3C12 (stereo unspecified) | – | – | – | – | · | ·
Cc1cc(Cl)ccc1-n1c(/C=C\c2ccc(F)cc2)nc2ccccc2c1=O | – | – | – | – | · | ·
O=[N+]([O-])c1ccc(Br)c2c1no[n+]2[O-] | – | 74 | – | – | 73 | – | AlphaScreen DR=–
COc1cccc(N2CCN(Cc3ccccc3F)CC2)c1 | – | 60.1 | – | – | – | –
COc1ccc(CN2CCN(Cc3cccc(Cl)c3)CC2)cc1 | – | 82.5 | – | – | – | –
COC(=O)c1ccc(NC(=O)c2cccn(Cc3ccc(C)cc3)c2=O)cc1 | – | – | – | – | · | ·
COc1ccc2ccccc2c1CN1CCN(C(=O)Cc2ccccc2)CC1 | – | 55 | – | – | – | –
CCP(=O)(CC)Nc1cccc(C(F)(F)F)c1 | – | – | – | – | · | ·
COc1cc(CNCCc2ccc(F)cc2)cc2c1OCO2 | – | – | – | – | · | ·
COc1cc(CN2CCN(c3ccc(Cl)cc3)CC2)ccc1O | – | – | – | – | · | ·
Cc1[nH]c2ccc(Cl)cc2c1CCN | – | – | – | – | · | ·
CCOC(=O)C1=C(N)Oc2ccccc2C12C(=O)N(CC(=O)OC)C(C)=C2C(=O)OCC (stereo unspecified) | – | – | – | – | · | ·
CCN1CCN(Cc2cccc(Cl)c2)CC1 | – | – | – | – | · | ·
COc1cccc(CN2CCN(Cc3cccc(Cl)c3)CC2)c1 | – | 70.4 | – | – | – | –
CC1Cc2ccccc2N1P(=O)(N(C)C)N(C)C (stereo unspecified) | – | – | – | – | · | ·
CCOc1ccc(CN2CCN(Cc3ccccc3F)CC2)cc1 | – | 75 | – | – | – | –
C=CCNC(=O)c1cccn(Cc2ccc(Cl)cc2)c1=O | – | – | – | – | · | ·
Cc1cc(=O)c(C(=O)NCCn2ccnc2)c(CCc2ccccc2)n1CC1CCCO1 (stereo unspecified) | – | – | – | – | · | ·
SMILES | FBW7 act | MITF inh | GPR151 activ | TEAD-YAP block | MITF confirm | AS interf ctr | others
CCOC(=O)C1C2NC(=S)N(c3cccc(C)c3)C1(C)Oc1ccc(OC)cc12 (stereo unspecified) | – | 59 | – | – | 50 | 35
CCOc1ccc(CN2CCN(Cc3cccc(C)c3)CC2)cc1 | – | 54.5 | – | – | – | –
O=C1NC(=S)N(c2ccc(Cl)cc2)C(=O)/C1=C/c1ccco1 | – | – | – | – | · | ·
COc1cccc(CCNCc2ccc(OC)c(Br)c2)c1 | – | – | – | – | · | ·
COc1cc(CN2CCN(C(C)C)CC2)cc(OC)c1OC | – | 82.2 | – | – | – | –
CCN1CCN(Cc2ccc(Cl)cc2)CC1 | – | – | – | – | · | ·
O=c1[nH]c2c(Br)c(Br)c(Br)cc2o1 | – | – | – | – | · | ·
C=CCO/N=C(\CCC)C1C(=O)CC(C)(C)C(C(=O)OC)C1=O (stereo unspecified) | – | – | – | – | · | ·
C[C@@H]1NC(=O)[C@H]2CN(Cc3cccc4ncccc34)CCN2C1=O | – | – | – | – | · | ·
CCOc1ccc(CN2CCN(C(C)CC)CC2)cc1 (stereo unspecified) | – | 66.2 | – | – | – | –
COc1cc(Br)c(CN2CCN(C)CC2)cc1OC | – | – | – | – | · | ·
COc1ccc(O)c(CN2CCN(Cc3cccc(Cl)c3)CC2)c1 | – | – | – | – | · | ·
CC(=O)N(Cc1cccnc1)C1CCN(Cc2ccncc2)CC1 | – | – | – | – | · | ·
CCN1CCN(Cc2c(C)noc2C)CC1 | – | 83.0 | – | – | – | –
CCOC(=O)C1C2NC(=S)N(CC)C1(C)Oc1ccc(Br)cc12 (stereo unspecified) | – | 53 | – | – | 31 | – | AlphaScreen DR=–
Fc1ccc(CN2CCN(Cc3ccccc3)CC2)cc1 | – | 58.8 | – | – | – | –
O=C1NC(=O)C(=Cc2ccc(N(CCCl)CCCl)cc2)C(=O)N1 | – | – | – | – | · | ·
COc1ccc(CN2CCN(Cc3ccccc3Cl)CC2)cc1 | – | 81 | – | – | – | –
CN1CCCC(C(=O)c2ccc3c4c(cccc24)CC3)C1 (stereo unspecified) | – | – | – | – | · | ·
CCN1CCN(c2cc(N3CCCCC3)c(F)cc2[N+](=O)[O-])CC1 | – | – | – | – | · | ·
CCC(CC)N1CCN(Cc2cc(OC)c(OC)c(OC)c2)CC1 | – | 57.1 | – | – | – | –
CCOC(=O)C1C2NC(=S)N(c3ccccc3)C1(C)Oc1cc(OC)ccc12 (stereo unspecified) | – | 53 | – | – | 47 | – | AlphaScreen DR=–
Fc1cccc(F)c1CN1CCN(c2ccccc2)CC1 | – | 56.3 | – | – | – | –
CCOc1cc(CN2CCN(CC)CC2)ccc1O | – | 57.1 | – | – | – | –
COc1ccc(CN2CCN(Cc3cccc(Cl)c3)CC2)cc1Br | – | 68 | – | – | 39 | – | AlphaScreen DR=–
SMILES | FBW7 act | MITF inh | GPR151 activ | TEAD-YAP block | MITF confirm | AS interf ctr | others
O=C(NC(O)C(Cl)(Cl)Cl)N1CCOCC1 (stereo unspecified) | – | – | – | – | · | ·
Cc1[nH]c2ccccc2c1CN1CCCCCC1 | – | – | – | – | · | ·
CCN1CCN(Cc2ccc(OC)c(C)c2C)CC1 | – | 53.4 | – | – | – | –
CCn1nc(-c2nonc2N)nc1-c1nonc1N | – | – | – | – | · | ·
OCCN1CCN(Cc2ccc(Cl)cc2)CC1 | – | 67 | – | – | – | –
CC(=O)c1ccc(N2CCN(Cc3ccccc3F)CC2)cc1 | – | 51.4 | – | – | – | –
CCC(C)N1CCN(Cc2cc(OC)c(OC)cc2OC)CC1 (stereo unspecified) | – | 64.2 | – | – | – | –
O=C1OC(c2cncc(Br)c2)=N/C1=C/C=C/c1ccccc1 | – | – | – | – | · | ·
CN(C)C1C(=O)C(C(N)=O)=C(O)C2(O)C(=O)C3=C(O)c4c(O)cccc4C(C)(O)C3CC12 (stereo unspecified) | – | 51 | – | – | 43 | – | AlphaScreen DR=–
COc1ccc(CCNCc2cc(OC)c(OC)cc2OC)cc1 | – | 60.7 | – | – | – | –
